# Reference: PubChem BioAssay (NCATS)
# Results filed as inconclusive are left out. A call without a number means that no potency is given here. Active and inactive are the calls of the source. Calls come from the whole dose curve; as a rule, active = well fitted cell-killing curve with a large enough effect; inconclusive = small, poorly fitted or top-dose-only effect, or effect the other way; inactive = flat fitted curve, though single readings scatter.
# Columns and labels:
# Assay in all cases: Primary qHTS to identify gynecologic anti-cancer compounds using libraries of approved drugs and bioactive compounds (AID 1345084); note: nearly all actives have a fitted effect of over 55% in size
# Details in all cases: Gynecologic cancer cell panel viability, ATPlite luminescence, 48 h; series mostly up to 57.5 µM
# [1] = system: PA-1
# Outline: (§1)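 Luminescence from the ATPlite ATP-monitoring reagent indicates viable cell number; lower signal means cytotoxicity. Cells received compound 16 h after seeding and were exposed for 48 h across five concentrations.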
# [2] = system: SKOV3
# Outline: as §1
# [3] = system: Tov-21-G
# Outline: as §1
# [4] = system: Tov112D
# Outline: as §1
# Potency is the fitted concentration of half-maximal effect.
SMILES,Potency [1],Potency [2],Potency [3],Potency [4]
Cc1c(C2=CCN(C(=O)N(C)C(C)C)CC2)nnn1-c1cccnc1F,inactive,inactive,inactive,inactive
OC1CCC(Nc2nc(-c3ccccc3)nc3[nH]ccc23)CC1 (centres undefined),inactive,inactive,inactive,inactive
Cc1cn2cc(C(=O)N(C)CCO)cc(NC3CCOc4cccc(C)c43)c2n1 (centres undefined),inactive,inactive,inactive,inactive
CCC(=O)N1CCOc2c(cc(-c3ccc(OC)c(OC)c3)cc2OC[C@H]2CCCN(C)C2)C1,inactive,inactive,inactive,inactive
COc1cc2nc(N3CCN(C(=O)COc4c(OC)cccc4C(C)C)CC3)nc(N)c2cc1OC,inactive,inactive,inactive,inactive
N#Cc1ccc(COC[C@H]2O[C@@H](n3c(NCc4ccc(Cl)c(Cl)c4)nc4c(N)ncnc43)[C@H](O)[C@@H]2O)cc1,inactive,inactive,inactive,inactive
COc1cc(OC)c(NC(=O)c2ccc(Cc3cc4c(cc3C)C(C)(C)CCC4(C)C)o2)c(OC)c1,inactive,inactive,inactive,inactive
CC(C)(Cc1ccccc1)NCC(O)c1ccc(O)c(NS(C)(=O)=O)c1 (centres undefined),inactive,inactive,inactive,inactive
CC1=C(c2ccc(NC(=O)c3c(F)cccc3F)cc2)CN(c2nccs2)CC1,inactive,inactive,inactive,inactive
CCC(C(C)O)n1ncn(-c2ccc(N3CCN(c4ccc(OCC5COC(Cn6cncn6)(c6ccc(F)cc6F)C5)cc4)CC3)cc2)c1=O (centres undefined),inactive,inactive,inactive,inactive
CC(=O)OC[C@]12[C@H](OC(C)=O)C(=O)[C@@H]3[C@@H](O)[C@@]14O[C@@]3(C)COC(=O)c1cccnc1[C@@H](C)[C@H](C)C(=O)O[C@@H]([C@H](O)[C@@H]2OC(C)=O)[C@]4(C)O,inactive,inactive,inactive,inactive
Cc1cc(C(=O)Cn2cc(C#N)ccc2=O)c(C)n1Cc1ccccc1,inactive,inactive,inactive,inactive
O=C1c2ccc(Nc3ccc(F)cc3F)cc2CCc2ccc(OCC(O)CO)cc21 (centres undefined),inactive,inactive,inactive,inactive
COc1ccc(C2Oc3c(OC)cc(CCCO)cc3C2COC2OC(CO)C(O)C(O)C2O)cc1OC (centres undefined),inactive,inactive,inactive,inactive
Cn1nc(-c2ccc(C(F)(F)F)cc2)nc2c(=O)n(C)c(=O)nc1-2,5.01 µM (active),17.8 µM (active),12.6 µM (active),7.94 µM (active)
CC(O)C(C)n1ncn(-c2ccc(N3CCN(c4ccc(OCC5COC(Cn6cncn6)(c6ccc(Cl)cc6Cl)O5)cc4)CC3)cc2)c1=O (centres undefined),inactive,inactive,inactive,inactive
O=C(OC1CN2CCC1CC2)N1CCc2ccccc2C1c1ccccc1 (centres undefined),inactive,inactive,inactive,inactive
O=C(NCCN1CCN(c2cccc3ccc(O)cc23)CC1)c1ccc(F)cc1,inactive,inactive,inactive,inactive
CCC(C)C(=O)Oc1cc(C)ccc1C1(COC(=O)C(C)C)CO1 (centres undefined),inactive,inactive,inactive,inactive
COc1cc2c(cc1O)C1(Cc3ccc4c(c3C1O)OCO4)[N+](C)([O-])CC2 (centres undefined),inactive,inactive,inactive,inactive
Cc1nnc(-c2ccc(-c3ccc(C(=O)Nc4ccc(O)c(N5CCN(C)CC5)c4)cc3)c(C)c2)o1,inactive,inactive,inactive,inactive

SMILES,Potency [1],Potency [2],Potency [3],Potency [4]
CC(C)C(C)C(O)C1CC23CC(=O)C4(O)C(=C2CCC3C1C)C=CC1(O)CC(O)CCC14C (centres undefined),inactive,inactive,inactive,inactive
COc1cc(N(C)CCN(C)C)c(N)cc1Nc1nccc(-c2cn(C)c3ccccc23)n1,inactive,inactive,inactive,inactive
CN(C)c1ccnc2sc3c(=O)n(N4CCCCCC4)cnc3c12,inactive,inactive,inactive,inactive
Cc1cc(F)ccc1-c1nc(NCCN=C(N)NC#N)nc2c1ccc(=O)n2-c1c(F)cccc1F,inactive,inactive,inactive,inactive
Cc1onc(-c2ccccc2)c1C(=O)N1CCN(c2ccc([N+](=O)[O-])cc2Cl)CC1,inactive,inactive,inactive,inactive
CCC(CC)C(=O)OC12C(OC(=O)C(C)C)C(C)C3(O)C(C=C(CO)CC4(O)C(=O)C(C)=CC43)C1C2(C)C (centres undefined),inactive,inactive,inactive,inactive
CCC/C=C/C=C/C1CC(O)C2(O)C(=O)OCC12 (centres undefined),inactive,inactive,inactive,inactive
COC(CCc1ccc(O)cc1)CC(=O)CCc1ccc(O)cc1 (centres undefined),inactive,inactive,inactive,inactive
O=C(c1ccccn1)N(Cc1cccs1)C1(C(=O)NC2CCCCC2)CCCCC1,inactive,inactive,inactive,inactive
C#CCCCn1cc(-c2cccc3c2N[C@H](C)CC(=O)N3)cn1,7.08 µM (active),inactive,inactive,inactive
C=C1CCC[C@]2(C)CC/C(=C(/CO)C(=O)OC)C[C@@H]12,inactive,inactive,inactive,inactive
CCC[C@H](N[C@H]1CCc2cc(F)cc(F)c2C1)C(=O)Nc1cn(C(C)(C)CNCC(C)(C)C)cn1,inactive,inactive,inactive,inactive
Cc1cn(CCN2CCN(c3ccccc3-c3cc(C#N)cc(C(=O)NCCCN4CCCC4)c3)CC2)c2ccccc12,inactive,inactive,inactive,inactive
CC(C)=CCC[C@](C)(O[C@@H]1O[C@H](CO[C@@H]2OC[C@@H](O)[C@H](O)[C@H]2O)[C@@H](O)[C@H](O)[C@H]1O)[C@H]1CC[C@]2(C)[C@@H]1[C@H](O)C[C@@H]1[C@@]3(C)CC[C@H](O[C@@H]4O[C@H](CO)[C@@H](O)[C@H](O)[C@H]4O)C(C)(C)[C@@H]3CC[C@]12C,inactive,inactive,inactive,inactive
CCCCCCCOc1cc2c(cc1/C(C)=C/c1ccc(C(=O)O)cc1)C(C)(C)CCS2(=O)=O,inactive,inactive,inactive,inactive
O=C(NCCN1CCN(c2cccc3c2OCCO3)CC1)c1ccc(F)cc1,inactive,inactive,inactive,inactive
O=S(=O)(N[C@H]1CCCC[C@@H]1N1CCOCC1)c1ccc(Cl)cc1,inactive,inactive,inactive,inactive
Cc1ccc(CNc2ncnc3ccc(-c4ccc(CO)o4)cc23)o1,inactive,inactive,inactive,inactive
C=C1C(=O)O[C@@H]2/C=C(\CO)CC/C=C(\CO)[C@H](OC(C)=O)C(OC(=O)C(C)CC)C12 (some centres undefined),inactive,inactive,inactive,inactive
CC[C@@H]1C[C@]1(NC(=O)[C@@H]1C[C@@H]2CN1C(=O)[C@H](C(C)(C)C)NC(=O)OCC(C)(C)CCCCc1cccc3c1CN(C3)C(=O)O2)C(=O)NS(=O)(=O)C1CC1,inactive,inactive,inactive,inactive
